Assay results as given in PubChem BioAssay.
Values without a mark were called inactive. The source made the active and inactive calls.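 How the source made its calls: active means mean z-score across replicates of 1.96 or higher in either the MELAS or the Rieske mutant cell line; inactive means the rest.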

assay: MELAS cybrid and Rieske KO viability enhancers – cell-based, MELAS cybrids, Rieske KO mouse fibroblasts, CellTiter-Glo, primary screen (AID 1508586); conditions: MELAS cybrid survival, low glucose, CellTiter-Glo 48 h; stronger effect = higher value;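 further: test concentration not given here; z relative to plate mean and SD of compound and empty wells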

Structure (SMILES)	z-score
CCCCNC(=O)[C@@H]1C[C@H](CN2CCOCC2)CN(CCc2ccccc2)C1	1.78
Cc1ccc(S(=O)(=O)N2CCN3C(=O)[C@H](Cc4ccc(Cl)cc4)NC(=O)[C@H]3C2)cc1	1.43
CC(C)N1C(=O)N(C)C2(CCN(Cc3ccc4c(c3)Cc3ccccc3-4)CC2)C1=O	-0.247
Cc1ccc(-c2cc(C(=O)N3CCSCC3)cc(S(=O)(=O)N3CCOCC3)c2)s1	-0.321
CC(C)C[C@@H]1NC(=O)[C@H]2CN(S(=O)(=O)c3cccc4ccccc34)CCN2C1=O	-0.496
CNS(=O)(=O)c1cc(NCc2cnc(C)[nH]2)cc(C(=O)Nc2ccc3c(c2)CCC3)c1	-0.00503
Cc1cc(-c2cc3c(n(C)c2=O)CCN(Cc2c(C)nc4sccn24)C3)ccc1F	-0.189
Cc1csc(-c2cc(C(=O)NCCN3CCCCC3)cc(S(=O)(=O)N3CCOCC3)c2)c1	0.0708
CCN1CCN(C(=O)c2cc(-c3cc(C)cs3)cc(S(=O)(=O)N3CCOCC3)c2)CC1	-0.416
COCCN1C(=O)N(C)C(=O)C12CCN(Cc1cnc(-c3ccccc3)s1)CC2	-0.0934
O=C(NCC1CCCO1)[C@@H]1C[C@H](CN2CCOCC2)CN(Cc2ccc3ccccc3c2)C1 (some centres undefined)	-0.349
CC(C)C[C@H]1C(=O)N2CCN(Cc3cnn(-c4ccccc4)c3)C[C@@H]2C(=O)N1C	0.221
CCOC(=O)c1nn(CCC(F)(F)F)c2c1CN(C(=O)c1ccco1)CC2	-0.696
CCCCNC(=O)[C@@H]1C[C@H](CN2CCOCC2)CN(Cc2ccc3ccccc3c2)C1	0.321
CCc1nc(CNc2cc(C(=O)N[C@H](C)c3ccc(OC)cc3)cc(S(=O)(=O)N(C)C)c2)c(C)[nH]1	-0.507
CCc1nc(CNc2cc(C(=O)Nc3ccc4c(c3)CCC4)cc(S(=O)(=O)NC)c2)c(C)[nH]1	-0.12
CN(C)c1ccc(/C=C/CN2CC(=O)N(CCCN3CCCC3=O)CC(O)C2)cc1 (centres undefined)	-0.11

Structure (SMILES)	z-score
Cc1ccc(Cl)cc1NC(=O)N[C@H]1C[C@H]2C(=O)N[C@H](C(C)C)C(=O)N2C1	-0.17
COC1CN(Cc2cn(C)c3ccccc23)CC(=O)N(Cc2ccccc2)C1 (centres undefined)	-0.128
CN(C)c1ncc(CN2CCc3c(cc(Cc4ccccc4)c(=O)n3Cc3ccc(F)cc3)C2)s1	-0.5
COc1ccc(CN2C[C@@H](COc3cccc(C(F)(F)F)c3)C[C@@H](C(=O)NCC(C)C)C2)cc1OC	-0.34
Cc1noc(C)c1CC(=O)N1CCc2c(c(C(=O)N3CCOCC3)nn2CCCc2ccccc2)C1	0.975
CC(C)/C=C/CNc1cc(C(=O)NCc2cn3ccccc3n2)cc(S(=O)(=O)NC(C)C)c1	1.64
O=C1N[C@@H](COCc2ccccc2)C(=O)N2C[C@@H](NCc3cnn(-c4cccc(F)c4)c3)C[C@@H]12	1.94
Cc1csc(-c2cc(C(=O)NCCC3CCCN3C)cc(S(=O)(=O)N3CCOCC3)c2)c1 (centres undefined)	4.59 (active)
COc1ccccc1C(=O)N1CCN2C(=O)[C@H](CCCCN)NC(=O)[C@H]2C1	0.643
Cc1ccn2cc(C(=O)N3CCc4c(cc(-c5ccc(OC(F)(F)F)cc5)c(=O)n4C)C3)nc2c1	-0.191
Cn1c2c(cc(-c3ccc(OC(F)(F)F)cc3)c1=O)CN(C(=O)C1CC(=O)c3ccccc31)CC2 (centres undefined)	0.0877
O=C1N[C@H](CO)C(=O)N2CCN(C(=O)c3ccc(F)cc3)C[C@H]12	1.91
CC(C)N1CC(OCc2ccc(F)cc2)CN(C(=O)c2ccc(C#CC(C)(C)O)o2)CC1=O (centres undefined)	-0.3
CN(C)C(=O)c1nn(Cc2ccccc2)c2c1CN(C(=O)C1CC(=O)Nc3ccccc31)CC2 (centres undefined)	-0.404
COc1ccc(CNC(=O)c2cc(NCc3nc[nH]c3C)cc(S(=O)(=O)N3CCCC3)c2)cc1	-0.477
Cc1ccc(-c2cc(C(=O)N3CCC[C@H]3CO)cc(S(=O)(=O)N3CCOCC3)c2)s1	-0.348
Cc1csc(-c2cc(C(=O)NCCCN3CCOCC3)cc(S(=O)(=O)N3CCOCC3)c2)c1	-0.167
